# This is a sample that favours compounds with a hit; in the whole collection about 2% have one here.
# NOD2 RIPK2 PPI – inhibitors of human NOD2-RIPK2 interaction. 360,000 tested, 0.38% active. AID 624267. inhibition, % at 4.98 µM. CHO BLA complementation NOD2-RIPK2, CCF4 ratio. O43353; in the data active = inhibition above about 21%;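 also: 0% = vehicle only and 100% = reference blocker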
# Target sequence (O43353 whole entry, looked up): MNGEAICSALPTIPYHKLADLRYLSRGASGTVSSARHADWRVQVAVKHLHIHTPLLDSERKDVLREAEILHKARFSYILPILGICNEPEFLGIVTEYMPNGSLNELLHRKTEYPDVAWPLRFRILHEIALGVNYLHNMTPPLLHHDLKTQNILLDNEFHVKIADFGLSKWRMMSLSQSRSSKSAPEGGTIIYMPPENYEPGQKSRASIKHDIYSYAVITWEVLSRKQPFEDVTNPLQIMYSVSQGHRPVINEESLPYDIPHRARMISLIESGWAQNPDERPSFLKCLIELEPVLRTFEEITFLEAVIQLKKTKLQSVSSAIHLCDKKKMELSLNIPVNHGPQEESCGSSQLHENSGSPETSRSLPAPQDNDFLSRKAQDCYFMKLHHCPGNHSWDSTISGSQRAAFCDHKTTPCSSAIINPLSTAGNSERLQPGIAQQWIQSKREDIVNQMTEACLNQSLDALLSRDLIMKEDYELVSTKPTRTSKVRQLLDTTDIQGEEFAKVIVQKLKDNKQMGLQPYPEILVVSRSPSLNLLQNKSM
# TLR4-MyD88 BLA – blocks binding of human TLR4 to MyD88 | HeLa CL3-4 TLR4/MyD88 BLA complementation, FRET ratio | O00206+Q99836 | inhibition, % at 8.4 µM | 200,000 tested, 0.18% active; in the data active = inhibition above about 25%;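 also: 0% = vehicle and 100% = reference inhibitor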
# Exocytosis inh – blocks lytic granule exocytosis. TALL-104 LAMP-1 surface exposure, flow cytometry; cells stimulated with thapsigargin and PMA. inhibition, % at 10 µM. 360,000 tested, 0.66% active. AID 651702;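 active = inhibition above about 55%, limit read from the data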
# TLR9-MyD88 inh – TLR9-MyD88 interaction inhibition; CHO BLA complementation TLR9-MyD88, CCF4 FRET ratio; inhibition, % at 4.98 µM; 340,000 tested, 0.21% active;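 active = inhibition above the mean over all tested compounds plus 3 SD, cut at about 21% in these data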;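 also: 0% = DMSO only wells and 100% = clavulanate BLA inhibitor control wells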
# ABHD5-PLIN5 inh – blocks binding of human ABHD5 to perilipin-5; Q00G26+Q8WTS1; Split G. princeps luciferase complementation, luminescence, 4 h; inhibition, % at 4 µM; 360,000 tested, 0.78% active; AID 602281;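 active = inhibition above the mean inhibition across every tested compound plus 3 SD, cut at about 22% in these data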;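 also: 0% = DMSO only wells and the 100% control is not disclosed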
# B2AR ag – activates human beta-2 adrenergic receptor causing internalization; P07550; Am2.2-beta2AR cells, FAP receptor internalization, flow cytometry; response, % (concentration not given with the values); 340,000 tested, 0.43% active; AID 504454;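 active = response above a set limit, near 3 SD of response in nonfluorescent compounds, cut at about 42% in these data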
# ABHD5-PLIN5 conf – ABHD5-PLIN5 interaction inhibition, confirmed; shares compounds with ABHD5-PLIN5 inh; 2,200 tested, 67% active; biochemical ABHD5-PLIN5 interaction, luminescence; inhibition, % at 4 µM; in the data active = inhibition above about 23%;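 also: 0% = DMSO vehicle wells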
# HNF4 counter – HNF4 split-luciferase signal hit, counter-screen; HNF4 dimerization, luminescence, biochemical; 2,200 tested, 77% active; shares compounds with ABHD5-PLIN5 inh; inhibition, % at 4 µM;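 active = mean inhibition across replicate wells exceeding the computed hit threshold, cut at about 13% in these data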;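 also: light from luciferase halves that rejoin when HNF4 fusion proteins dimerize; 0% = DMSO only wells and the 100% control is not given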
# * marks the source's active call; other numbers are inactive results; . = no result given.
SMILES,NOD2 RIPK2 PPI,TLR4-MyD88 BLA,Exocytosis inh,TLR9-MyD88 inh,ABHD5-PLIN5 inh,B2AR ag,ABHD5-PLIN5 conf,HNF4 counter
CCOC(=O)C1=C(C)N=C2SC(C)C(=O)N2C1c1cccc(F)c1 (configuration not stated),-2.2,-2.9,1.3,-2.0,-6.2,12.3,.,.
CCc1nc2c(OCCn3cccc3)cccn2c1N(C)C(=O)c1ccc(C)cc1,0.9,.,-0.8,.,-8.7,.,.,.
CCN(CC)C(=O)C1=C(C)N(Cc2ccccc2)C(=O)C(CC(=O)NCc2cccc3ccccc23)C1 (configuration not stated),0.1,.,8.5,8.8,5.9,.,.,.
CC(=O)CN1C(=O)NC(c2ccccc2)(c2ccccc2)C1=O,5.7,.,12.5,-0.7,3.0,-3.8,.,.
CCCc1ccc(C2C3=C(CC(C)(C)CC3=O)NC3=C2C(=O)c2ccccc23)cc1 (configuration not stated),1.5,-0.1,1.6,-11.6,42.2*,12.2,65.9*,75.3*
O=C(Nc1cccc(C(=O)N2CCOCC2)c1)C1CCCCC1,-5.7,.,-3.1,.,-0.9,.,.,.
CC1(C)CC(=O)C=C(NC2=CC3OC(c4ccccc4)OCC3OC2=O)C1 (configuration not stated),20.1,3.7,37.2,1.8,62.9*,11.2,85.1*,93.8*
O=C1NC[C@H](Cc2ccc(O)cc2)N(C[C@@H]2CCCN2C[C@H](Cc2ccc(O)cc2)N2C[C@H](Cc3ccccc3)N(CCc3ccccc3)C(=O)C2=O)C1=O,2.6,.,-1.3,.,-5.1,.,.,.
CNC[C@@H]1Oc2ccc(NS(=O)(=O)c3ccc(Cl)cc3)cc2C(=O)N([C@H](C)CO)C[C@@H]1C,-10.9,.,24.1,-5.1,24.9*,-9.7,19.5,-3.9
O=C(Nc1ccc2c(c1)oc1ccccc12)c1cccnc1,10.7,0.2,7.1,-1.9,5.9,4.0,.,.
CCCOC(=O)CSc1nnc(-c2cc(OC)c(OC)c(OC)c2)o1,0.2,15.8,-3.7,-1.1,74.1*,3.0,4.8,3.0
CC(C)(C)c1ccc(C(=O)N2CCC2(C)C(=O)NCC(F)(F)F)cc1 (configuration not stated),-2.8,.,-3.6,.,2.2,.,.,.
Cc1ccc(C2=Nc3ccccc3SC(c3cccc([N+](=O)[O-])c3)C2)cc1 (configuration not stated),-4.0,.,-0.4,-1.4,59.5*,3.6,2.6,73.5*
CSCCC(c1nc2ccccc2[nH]1)n1c(/C=C/c2ccc(F)c(F)c2)nc2ccccc21 (configuration not stated),-13.9,.,6.0,.,7.8,.,.,.
C=CS(=O)(=O)c1sc(Cl)c(N2CCOCC2)c1[N+](=O)[O-],-0.7,7.7,0.5,-4.2,43.3*,33.2,100.3*,110.6*
CCOc1cc(OCC)cc(C(=O)N2CCC[C@H]2C(=O)N2CCC[C@H]2C(=O)N(C)Cc2ccccc2)c1,5.4,.,-2.4,.,-3.6,.,.,.
COc1ccc(OC)c(C(c2c(O)nc(SC)[nH]c2=O)c2c(O)nc(SC)[nH]c2=O)c1,-1.9,.,9.1,-0.4,26.0*,3.4,51.5*,48.6*
NC(=O)COc1ccc(C(=O)/C=C2/C(=O)Nc3ccccc32)cc1,5.8,.,5.0,0.4,53.9*,24.5,55.5*,88.9*
CC1CCCCC1NC(=O)CSc1nnc(-c2ccco2)n1N (configuration not stated),12.6,.,10.5,-1.2,-4.2,.,.,.
COc1cccc(CC2(CO)CCCN(Cc3ccc(-c4ccco4)cc3)C2)c1 (configuration not stated),-6.1,-0.5,2.7,0.8,23.9*,7.8,22.4*,32.2*
Brc1ccc2nc(-c3ccco3)c(CC3CCCCC3)n2c1,0.1,.,6.7,.,23.8*,.,28.3*,37.8*
O=C1CCCCCCCCCC/C(=N\O)CCCO1,-2.7,.,10.8,.,92.1*,12.5,-4.7,1.3
COC(=O)c1c(NC(=S)NN2CCN(C)CC2)sc2c1CCC(C)C2 (configuration not stated),1.6,-12.6,64.0*,-8.6,24.6*,28.9,6.3,4.0
O=c1c2ccccc2sn1-c1ccc(S(=O)(=O)N2CCCCC2)cc1,1.4,7.0,-5.1,1.2,-13.1,10.1,.,.
Cc1cc(C)c2sc(N(CCCN(C)C)C(=O)COc3ccc(Cl)cc3)nc2c1,17.9,0.1,33.9,5.3,20.8,23.4,.,.
SMILES,NOD2 RIPK2 PPI,TLR4-MyD88 BLA,Exocytosis inh,TLR9-MyD88 inh,ABHD5-PLIN5 inh,B2AR ag,ABHD5-PLIN5 conf,HNF4 counter
NC(c1ccccc1)c1csc(Nc2ccc(C(F)(F)F)cn2)n1 (configuration not stated),2.7,.,4.2,.,-9.1,.,.,.
O=C(O)c1cccc(-n2sc3ccccc3c2=O)c1,3.9,.,0.7,-0.3,109.3*,-0.5,97.3*,119.5*
O=C(/C=C/c1ccccc1)c1ccc2c(c1)OCCCCO2,7.3,24.0,-0.2,-3.3,23.8*,6.9,53.1*,42.7*
CC1CCC(C(C)C)C(OC(=O)Cn2c(-c3ccc(Cl)cc3)[n+](C)c3ccccc32)C1 (configuration not stated),1.2,.,15.0,6.0,33.8*,18.6,15.2,3.8
Cc1cc(C)c2c(=O)n(CC(=O)Nc3cccc(F)c3)sc2n1,-2.0,.,33.1,2.3,44.0*,22.2,40.8*,109.4*
O=C(CN1CCN(C(=O)C2CCN(C(=O)/C=C/c3ccccc3)CC2)CC1)Nc1ccc(F)cc1,-5.1,.,-3.4,-6.2,-5.3,1.7,.,.
COc1ccc(C=C2CS(=O)(=O)CC(=Cc3ccc(OC)cc3)C2=O)cc1,7.7,.,-2.6,5.4,93.8*,.,103.4*,105.0*
Cn1c(=O)[nH]c(=O)c2c1nc(SCC(O)CO)n2Cc1ccccc1Cl (configuration not stated),-4.4,8.3,-2.3,-8.6,38.7*,17.9,3.9,3.7
Cc1ccc2nc(-c3ccco3)c(Cc3cccc(F)c3)n2c1,-14.0,.,24.0,.,56.4*,.,10.8,19.9*
C=CCc1cc(/C=C/c2nc(O)c([N+](=O)[O-])c(=O)[nH]2)cc(OC)c1O,-6.2,-2.3,1.0,-10.9,26.7*,-2.7,42.2*,32.4*
COc1ccc(S(=O)(=O)/N=C2/C=CC(=O)C(C)=C2C)cc1,-10.8,-7.6,2.9,3.5,16.4,8.1,.,.
CCOC(=O)C(C)(C)Sc1ncnc2nc[nH]c12,-2.5,13.0,-1.1,14.5,-3.1,10.5,.,.
O=C(CSc1nnc(-c2cnccn2)n1Cc1ccco1)c1ccc2ccccc2c1,-1.0,-4.7,2.2,2.6,37.0*,3.4,16.1,26.7*
Cc1cccc(NC(=O)CSc2nnc(-c3cnccn3)n2Cc2ccco2)c1,10.9,4.9,1.7,-1.7,67.7*,-1.6,10.5,11.4
